# The whole screen tested about 69,000 compounds, of which about 8,600 (12%) showed an effect of 50% or more. What follows is part of a selection rich in strong results, with near analogues and random picks from the rest.
# Test system: Plasmodium berghei
# Assay: Screen against P. berghei liver stage (PbLuc), transformed with Luciferase, at 10uM
# Type: functional, HepG2
# Settings: tested at 10 uM
row,Compound,INHIBITION [%]
1,Cc1[nH]ccc1C(=O)N1CCCN1C(=O)OC(C)(C)C,14.3
2,O=C(CCc1cccnc1)N1CCC(c2cnccn2)CC1,15.9
3,N#Cc1cccc(CN2CC3(CCCCN3c3cncnc3)CC2=O)c1 (configuration not stated),27.5
4,Fc1cccc(-c2cccc(N3CCC(NC4CCCOC4)CC3)c2)c1 (configuration not stated),46.5
5,Cn1ncnc1NCc1ccc(Br)cc1,20.9
6,O=C(NCCCN1CCOCC1)c1ccc(Cl)cc1Cl,-4.52
7,COCCNc1cc(-c2ccccc2CCN)c2cc[nH]c2n1,25.8
8,Cc1cc(S(=O)(=O)NCC(C)(O)CN(C)C)c(F)cc1F (configuration not stated),36.5
9,CC(C)NC(=O)Nc1cccc2c1CCN(S(C)(=O)=O)C2,45.7
10,Cc1nc(Cc2ccc(F)cc2)cc(C2COCCN2)n1 (configuration not stated),35.305
11,Cc1nccn1-c1cccc(C2CCCN2)n1 (configuration not stated),-2.09
12,Cc1cccnc1C(=O)N1C[C@@H]2CC[C@H](Oc3cccc(F)c3)[C@@H]2C1,20.8
13,CC(Nc1ncnc2c1NC(=O)CN2)c1ccccn1 (configuration not stated),14.3
14,Cn1cc(C(=O)NCCc2csc(-c3ccccc3)n2)ccc1=O,-8.92
15,Cc1cnc(C)c(N2CCN(Cc3ccc(C)c(C)c3)CC2)n1,75
16,CCn1nnc(NCc2cc(Cl)cc(Cl)c2OC)n1,-11.6
17,O=C(Nc1cccnc1)C1=NN(c2ccccc2)C(=O)CN1,-141
18,CNc1ncc(C(=O)N2CCOC(C(=O)Nc3ccccc3)C2)cn1 (configuration not stated),-8.58
19,CCCc1noc(CCC(=O)N2CCCC2c2ccc(OC)cc2)n1 (configuration not stated),0.914
20,N#Cc1cccc(CN2CCN(Cc3cscn3)CC2)c1,66.4
21,Cc1cccc(CN(Cn2nc(C)c3c(C)onc3c2=O)C2CC2)c1,-18.9
22,Cc1cccc(-c2ccc(C(=O)N3CCN(C4CC4)CC3)c(=O)[nH]2)c1,21.8

row,Compound,INHIBITION [%]
1,Cc1ccc(C(=O)NCc2cccnc2-n2cncn2)cc1S(C)(=O)=O,17.2
2,COC(=O)CNC(=O)Cn1ccc2ccc(F)cc21,13.9
3,CCc1nc(NC2CCCN(C(=O)C3CC3)C2)c2cnn(C)c2n1 (configuration not stated),16
4,CN(Cc1ccc([S+](C)[O-])cc1)c1cncc(Br)c1 (configuration not stated),58.4
5,COCc1nc(C(=O)N2CCCC2c2ccncc2)cs1 (configuration not stated),29.7
6,COc1ccc2c(c1)C(C(=O)N(C)CCCc1cnn(C)c1)CC(=O)N2 (configuration not stated),55.4
7,CCc1nc2c(c(NC3CC3)n1)CCN(C(=O)N1CCN(C)CC1)CC2,7.65
8,c1ncn(CC2CCCN(Cc3nc(-c4ccoc4)no3)C2)n1 (configuration not stated),-34
9,Fc1ccc(F)c(CN2CCC(c3cc4ncccc4cn3)CC2)c1,63.8
10,O=C(O)c1c[nH]c2cc(NS(=O)(=O)c3ccc(Cl)cc3F)ccc12,-2.19
11,Cc1ncc(CN2CCOCC2)c2cc(C(=O)c3ccc(Br)cc3)oc12,-21.8
12,CCCn1ncc(C2CC(=O)NCc3nc4sc(C)cn4c32)c1C (configuration not stated),44.7
13,CC(C)(CN1CCC(Cc2ccc(CO)cc2)C1)N1CCOCC1 (configuration not stated),23.5
14,CNc1cc(C2CN(Cc3csc(C)n3)CCO2)nc(C)n1 (configuration not stated),41.2
15,COc1ccc(OC)c(C(C)Nc2ncnc3c2NC(=O)CN3)c1 (configuration not stated),24.2
16,CC(C)N1CCOCC2(CN(Cc3cccs3)CCO2)C1 (configuration not stated),41.2
17,CN(C(=O)C1CCC1)C1CCN(c2ccccc2Cl)C1=O (configuration not stated),1.74
18,N#Cc1ccc(C(=O)O)nc1C=Cc1cccc(Cl)c1,10.2
19,COc1ccc(C)cc1-n1ccc(C(=O)NCC2CCCOC2)n1 (configuration not stated),17.3
20,CN(C)C(=O)CN1CCC2(CC1)COc1ccccc1S(=O)(=O)N(C)C2,17.4
21,CCn1c(C)cc(C(=O)N2CCC(Nc3ccc(C)nn3)CC2)c1C,32.9
22,CCOc1ccccc1C(C(=O)O)N(C)Cc1cc(C)[nH]n1 (configuration not stated),27.6

row,Compound,INHIBITION [%]
1,Cc1cc(C)nc(N2CCC(C(=O)Nc3ccc(C(C)C)cc3)CC2)n1,20.2
2,Cc1nc(CNC(=O)NC(C)c2ccc3c(c2)OCCCO3)cs1 (configuration not stated),1.04
3,CSCC(C)N(C)S(=O)(=O)c1ccc(Cl)cc1C#N (configuration not stated),50.8
4,CCOc1ccccc1C(=O)Oc1cc(=O)n2cccc(C)c2n1,4.35
5,CC(NC(=O)NCc1cc[nH]n1)c1ccc2c(c1)CCC(=O)N2 (configuration not stated),51.2
6,CSc1[nH]c(=O)c(C(=O)N2CCCC2c2cccs2)cc1C#N (configuration not stated),53.3
7,OC(COCc1cccs1)Cn1cc(-n2cccc2)cn1 (configuration not stated),8.46
8,CS(=O)(=O)N[C@@H]1CN(C(=O)c2cccnc2)[C@@H]2CCCO[C@@H]21,56.7
9,COCC(O)CNc1ccc(C#N)cc1C(F)(F)F (configuration not stated),77.7
10,COc1cccc(CN2CCCC2c2ccc[nH]2)c1 (configuration not stated),62.6
11,CC(C)NC(=O)[C@@H]1CN(Cc2nccs2)C[C@H]2OCC[C@H]21,71.1
12,O=C(CCN1CCC(c2cc3ccccc3[nH]2)CC1)N1CCOCC1,39.7
13,CCc1cc(N(C)Cc2ccnc(C)c2)n2nc(C)c(C)c2n1,73.5
14,Cc1ccccc1S(=O)(=O)NC(=O)CSc1ccc2c(c1)OCCO2,5.65
15,Cc1ccccc1C1(C(=O)NCCN2CCOCC2)CCOCC1,-33.5
16,Cn1cc(CC2CCN(C(=O)NCc3cccc(C(N)=O)c3)C2)cn1 (configuration not stated),-51.705
17,Cc1ccc2c(c1)CN(C(=O)C1CCCCC1)C(CN(C)C)CO2 (configuration not stated),60.3
18,Nc1nccc(C2CCCCN2Cc2cccc(F)c2)n1 (configuration not stated),52
19,CNc1ncc(-c2csc(NC(=O)C[C@H]3COCCN3)n2)cn1,24.8
20,O=C1NCCCCC1Sc1ccc(F)c(F)c1 (configuration not stated),25.2
21,COc1ccnc(N2CCC3(CCCN(CC4CC4)C3=O)C2)n1 (configuration not stated),30.3
22,c1c[nH]c(-c2cn(CCSc3cnn[nH]3)nn2)n1,33.2

row,Compound,INHIBITION [%]
1,COc1cccc(CC(=O)NCC(Cc2ccc(F)cc2)C(N)=O)c1 (configuration not stated),8.99
2,CNCc1ccc(Oc2cncc(C)n2)cc1,-1.84
3,CCC(C)N(Cc1cccnc1)C(=O)c1ccc(OC)cc1O (configuration not stated),32.9
4,c1ccc2ncc(CC3CCNC3)cc2c1 (configuration not stated),35
5,Cc1nc(CN2CCCC(c3nc(C)n4c(C)c(C)sc34)C2)co1 (configuration not stated),19.6
6,O=C(NC1CC(F)(F)C1)[C@]12COC[C@H]1CN(Cc1ccccc1)C2,61.1
7,Cc1ncsc1CN1CC[C@H]2OCC[C@@]2(C(=O)N2CCOCC2)C1,11.4
8,Cc1c(Br)cccc1C(=O)NCCC1CCCNC1 (configuration not stated),28.6
9,c1ccc(COCC2CN(Cc3ccsc3)Cc3nccn3C2)nc1 (configuration not stated),76.5
10,CCOCc1ccccc1NC(=O)NCC(C)(O)c1cccs1 (configuration not stated),0.734
11,CC1CCc2nn(CCNC(=O)c3ccco3)c(=O)cc2C1 (configuration not stated),-16.9
12,O=C1CN(C(=O)C2CCC3(CC2)CNC(=O)c2ccccc2O3)CCN1 (configuration not stated),43.6
13,O=C(C1NCCc2[nH]cnc21)N1CCC2(CC1)CNc1ccccc12 (configuration not stated),-15.8
14,CCC(C)N(Cc1cc(C)n[nH]1)Cc1ccccc1Cl (configuration not stated),79
15,O=C(CN1CCC(OCC2CCCO2)CC1)NCC(F)(F)F (configuration not stated),1.2
16,CCN(Cc1noc(C2CCC2)n1)C(=O)c1cnc2ccccc2c1,7.44
17,COc1ccccc1C(=O)NS(=O)(=O)c1cncc(Br)c1,28.3
18,O=C(O)c1cnc(N2CCCC2)nc1COc1ccccc1,-14.8
19,Cc1ccccc1C(=O)NCC(=O)NCc1ccccn1,46.3
20,Cc1cc(N2CCC(O)(CN(C)C)C2)c2cc3c(cc2n1)OCO3 (configuration not stated),-7.02
21,CCN(Cc1ccoc1)C(=O)NC1CCN(C(=O)OC(C)(C)C)C1 (configuration not stated),1.93
22,Cc1nc2c(N3CCC(O)(Cn4ccnc4)CC3)ncnc2o1,29.7

row,Compound,INHIBITION [%]
1,Nc1cc2c(nn1)CCN(C(=O)Cc1ccc3c(c1)CCO3)C2,5.42
2,CN1[C@@H](C(=O)NCC2CC2)C[C@@H]2CN(Cc3ccsc3)C[C@@H]21,-9.74
3,CC(C)c1cc(N2CCN(c3ccc(O)cc3)CC2)n2nccc2n1,26.8
4,O=C1OCCC1N1CCN(c2ccc(O)cc2)CC1 (configuration not stated),43.1
5,Cc1nsc(N2CCN(C(=O)Nc3ccc4[nH]ccc4c3)CC2)n1,25.5
6,Cc1ccc(S(=O)(=O)N(CC2CCOC2)C2CC2)cc1N(C)C (configuration not stated),17.1
7,CC(O)CNC(=O)Nc1ccc(Br)cc1Br (configuration not stated),29.1
8,Cc1nc(CN(C)C(=O)Nc2cccc(C)c2C)no1,28.1
9,CCOCC(=O)NCC1(NC(C)c2ccccc2)CCOCC1 (configuration not stated),42
10,CNC(=O)CCOC(=O)c1cccc(-n2ccc(C(F)(F)F)n2)c1,24.8
11,CN(C)CCn1c2c(ccc1=O)CCN(C(=O)c1ccoc1)CC2,-73.5
12,COCCN1CCC2(CC1)CC(NC(=O)CN(C)C)c1ccccc1O2 (configuration not stated),54.3
13,COc1ccc(CNC(C)Cn2cccn2)cc1F (configuration not stated),59.4
14,Cc1cc(NC(=O)CN2CCn3c(nnc3C3CC3)C2)on1,25.3
15,CCn1cc(CN2CCCN(C(=O)CCc3ccncc3)CC2)cn1,31
16,Cc1ccc(C(=O)N2CCN(Cc3cccs3)CC2)c(=O)[nH]1,3.865
17,Cc1ccc(CN2CCC3(CC2)CCN(C(=O)c2cccn2C)C3)cc1,6.27
18,Cc1csc(N2CCN(CC(=O)NCc3ccccn3)CC2C)n1 (configuration not stated),-19.605
19,Cc1nn(C)c2c(=O)n(C(C)C)c(NCCc3ccccc3)nc12,87.2
